# From PubChem BioAssay (Tox21)
# Inconclusive results are not listed. Entries that show only a call come without a potency. Values without a mark were called inactive. Activity calls are given as the source filed them. Unless noted, the call rests on the fitted dose curve.
# Assay: qHTS assay for small molecule agonists of the antioxidant response element (ARE) signaling pathway (AID 743202; active means well fitted activation curve with a large enough effect in the signal ratio in the repeat runs, not every such curve was filed as active; the % refers to the signal ratio)
# Conditions: HepG2 ARE-bla reporter, beta-lactamase FRET, 16 h; series mostly up to 73.3 µM
# Method in brief: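 ARE-bla HepG2 cells (beta-lactamase reporter under the antioxidant response element), plated 5 hours, then exposed to compounds 16 hours at 37 C. LiveBLAzer B/G FRET substrate added for 2 hours at room temperature; fluorescence intensity read.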
row,Compound,Potency
1,C=CC(=O)OCCCCCC,inactive
2,C#CC(O)CCCCC (stereo not drawn),inactive
3,CCCCCCCCC=O,inactive
4,N[C@@H](CS)C(=O)O,inactive
5,C=C(C)C(=O)NCCC[N+](C)(C)C,inactive

# Assay: qHTS assay for small molecule agonists of the antioxidant response element (ARE) signaling pathway - cell viability counter screen (AID 743203); further: nearly all actives have a fitted effect of over 55% in size
# Conditions: ARE-bla HepG2 viability, CellTiter-Glo luminescence, 16 h; series mostly up to 73.3 µM
# Method in brief: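 CellSensor ARE-bla HepG2 cells, 2,000 per well, rested 5 hrs at 37C/5% CO2, then exposed to compound in DMSO for 16 hrs; viability read as CellTiter-Glo luminescence after 30 min at room temperature, in the reporter wells.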
Compound,outcome,"viability change, negative = cytotoxic"
CC1=CC(C)C(C=O)C(C)C1 (stereo not drawn),inactive,
Cc1cc(C)c(NC(=O)CN(CC(=O)O)CC(=O)O)c(C)c1Br,inactive,
OC/C=C/c1ccccc1,inactive,
C#CC(O)C(CC)CCCC (stereo not drawn),inactive,
C=C(C)C(=O)OCCCCCCCCCCCCCCCCCC,inactive,
C=CCOc1nc(OCC=C)nc(OCC=C)n1,inactive,
CCCCCN(CCCCC)C(=O)C(CCC(=O)O)NC(=O)c1ccc(Cl)c(Cl)c1 (stereo not drawn),inactive,
OCCCCCCO,inactive,
NS(=O)(=O)c1cc2c(cc1C(F)(F)F)NC(Cc1ccccc1)NS2(=O)=O (stereo not drawn),inactive,
CCO[Si](CCCN=C=O)(OCC)OCC,inactive,
CC(C=O)Cc1ccc(C(C)C)cc1 (stereo not drawn),inactive,
CC1=CC(=O)CCC1,inactive,
O=C(O)/C=C/c1ccc(/C=C/C(=O)O)cc1,inactive,
CCCOCC(C)OCC(C)O (stereo not drawn),inactive,
OC[C@H]1O[C@@H]2O[C@H]3[C@H](O)[C@@H](O)[C@@H](O[C@H]4[C@H](O)[C@@H](O)[C@@H](O[C@H]5[C@H](O)[C@@H](O)[C@@H](O[C@H]6[C@H](O)[C@@H](O)[C@@H](O[C@H]7[C@H](O)[C@@H](O)[C@@H](O[C@H]8[C@H](O)[C@@H](O)[C@@H](O[C@H]9[C@H](O)[C@@H](O)[C@@H](O[C@H]1[C@H](O)[C@H]2O)O[C@@H]9CO)O[C@@H]8CO)O[C@@H]7CO)O[C@@H]6CO)O[C@@H]5CO)O[C@@H]4CO)O[C@@H]3CO,inactive,
OCc1ccccn1,inactive,
NC(=O)CCCCC1CCSS1 (stereo not drawn),inactive,
CSc1ccc(C=O)cc1,inactive,
CCCc1ccccc1O,inactive,

Compound,outcome,"viability change, negative = cytotoxic"
CCCC(=O)O[C@]1(C(=O)CCl)[C@@H](C)C[C@H]2[C@@H]3CCC4=CC(=O)C=C[C@]4(C)[C@@]3(F)C(=O)C[C@@]21C,inactive,
CCOC(=O)Cn1c(=O)sc2cccc(Cl)c21,inactive,
COC(=O)CCCC(=O)O,inactive,
C/C=C1\C(=O)C[C@H]2[C@@H]3CCC4=CC(=O)CC[C@]4(C)[C@H]3CC[C@]12C,inactive,
FC(F)(F)C(F)(F)C(F)(F)C(F)(F)C(F)(F)C(F)(F)C(F)(F)C(F)(F)C(F)(F)C(F)(F)F,,0.46% [at 8.36 µM]
C=CC(=O)OCCCCCC,inactive,
COc1cc(CCC(C)=O)ccc1O,inactive,
CCn1cc(C(=O)O)c(=O)c2cc(F)c(N3CCN(C)CC3)cc21,inactive,
O=S(=O)(O)c1ccccc1O,inactive,
C#CC(O)CCCCC (stereo not drawn),inactive,
Cc1c(C)n(CCN(C)C)c2ccc(C(=O)OCCN(C)C)cc12,inactive,
C=CC(=O)N1CCOCC1,inactive,
OCC(O)[C@@H](O)[C@H](O)[C@H](O)CO[C@H]1O[C@H](CO)[C@@H](O)[C@H](O)[C@H]1O (stereo partly drawn),inactive,
CCCCCCCCC=O,inactive,
CC(CCO)CCCC(C)(C)O (stereo not drawn),inactive,
C[C@H]1O[C@@H](n2cc(F)c(=O)[nH]c2=O)[C@H](O)[C@@H]1O,inactive,
CCCCCCCCCCC1CO1 (stereo not drawn),inactive,
N[C@@H](CS)C(=O)O,inactive,
C=C(C)C(=O)NCCC[N+](C)(C)C,inactive,
